In the library only some 0.65% were active in any assay of this set; here they are far more common.
Sa ugtP lethal = growth inhibition of S. aureus ugtP deletion strain | 0.54% of 330,000 active | growth inhibition, % (concentration not given with the values) | S. aureus RN4220 ugtP deletion, OD600 growth, 16 h; in the data active means growth inhibition above about 68%;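 further: plate controls were untreated wells for no effect and antibiotic for full effect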
BJeLR viability = BJeLR cell viability loss | AID 1554 | BJeLR (HRASV12) viability, CellTiter-Glo ATP luminescence, 48 h | 0.17% of 300,000 active | inhibition, % (test concentration not listed); in the data active means inhibition above about 50%
RN4220 kill = kills Staphylococcus aureus RN4220; S. aureus RN4220 growth, OD600, 16 h; inhibition, % (no concentration beside the values); 0.33% of 330,000 active; AID 1259311; in the data active means inhibition above about 85%;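 further: plate controls were untreated cells for no effect and reference antibiotic for full effect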
An asterisk follows results filed as active; nt = not tested or not shown.

SMILES | Sa ugtP lethal | BJeLR viability | RN4220 kill
CC1(C)C(O)CC[C@@]2(C)C1CC[C@]1(C)C2C(=O)C=C2C3C[C@@](C)(C(=O)O)CC[C@]3(C)CC[C@]21C (stereo not given in full) | 87* | nt | 6
O=C(O)CCN1C(=O)/C(=C/c2ccc(-c3nc4ccccc4s3)o2)SC1=S | 1 | -1 | 99*
O=C(O)CCCN1C(=O)/C(=C/C=C/c2ccco2)SC1=S | 4 | 21 | 7
CCN(CC)S(=O)(=O)c1ccc(Cl)c(NC(=O)CSc2nnc(-c3cccs3)o2)c1 | -1 | 2 | 3
O=C(c1ccc([N+](=O)[O-])o1)N1CCN(Cc2ccccc2)CC1 | 1 | -7 | -1
Cc1cccn2c(=O)c3cc(S(=O)(=O)c4ccccc4)c(=N)n(CC4CCCO4)c3nc12 (stereo not given) | -1 | 6 | 5
O=C(COc1ccccc1)NC(=S)Nc1ccc2c(c1)Cc1ccccc1-2 | 2 | -1 | 3
CC1=CC(=O)C=C(C)C1=NOC(=O)C=Cc1ccccc1 | -3 | nt | 8
COc1ccc(CNC(=O)C(C)N=C2NS(=O)(=O)c3ccccc32)cc1OC (stereo not given) | 10 | 5 | 3
CC(=S)/C=C1\Sc2ccccc2N1C | -1 | 4 | 0
O=C(O)CC(C(=O)O)N1C(=O)/C(=C/c2ccc(-c3nc4ccccc4s3)o2)SC1=S (stereo not given) | -11 | -1 | -1
COc1ccc(/C=N\NC(=O)c2cccc(F)c2)cc1COc1ccccc1 | nt | 54* | nt
CCC(C)NC(=O)c1[nH]c(C)c(C(=O)OC)c1C (stereo not given) | -2 | 0 | 5
COc1cc(/C=N/Nc2ncc(C(F)(F)F)cc2Cl)cc(OC)c1O | nt | -8 | nt
COc1ccc(OC)c(/C=N/NC(=O)c2c(C)nc3ccc(C)cn23)c1 | nt | -1 | nt
O=C(CCc1nc2ccccc2[nH]1)Nc1ccc2c(c1)OCO2 | -10 | 16 | -8
Cc1ccc(S(=O)(=O)c2nc(-c3ccccc3)oc2N2CCC(C(N)=O)CC2)cc1 | 3 | -4 | 2
COC(=O)CCCC1=CC2=CC(=O)C(C)(OC(=O)c3cccs3)C(=O)C2=CN1CCCOC(C)C (stereo not given) | -4 | 8 | 5
N[C@@H](C(=O)N[C@@H]1C(=O)N2C(C(=O)O)=C(Cl)CS[C@H]12)c1ccccc1 | nt | -13 | nt
COc1ccc(-c2nnc(Nc3ccc(CC(N)=O)cc3)c3ccccc23)cc1 | 8 | -5 | 2
O=C(NC(=S)Nc1ccc(Cl)cc1)c1ccccc1 | 24 | -8 | 4
Cc1ccc(C[n+]2ccccc2)cc1 | -4 | 12 | -16
COc1ccc(NC(=O)/C(Cl)=C(/Cl)S(=O)(=O)Cc2ccc(C)cc2)cn1 | 98* | 0 | 37
CC(=NN=C(N)SC1CC(=O)N(c2cccc(Cl)c2)C1=O)c1cccs1 (stereo not given) | 9 | nt | 65
CC(C)OC(=O)CSc1nc2c(c(C3CC=CCC3)c1C#N)CCC2 (stereo not given) | 35 | -1 | -2
SMILES | Sa ugtP lethal | BJeLR viability | RN4220 kill
O=C(NC(NC(=S)Nc1ccc(Cl)cc1Cl)C(Cl)(Cl)Cl)c1cccc([N+](=O)[O-])c1 (stereo not given) | 73 | -7 | 87*
COC1C(OC(N)=O)C(O)C(Oc2ccc3c(O)c(NC(=O)c4ccc(O)c(CC=C(C)C)c4)c(=O)oc3c2C)OC1(C)C (stereo not given) | 99* | nt | 100*
C=CCc1cc(C=O)cc(OC)c1OCc1ccc(Cl)cc1 | 86* | -8 | -4
CCOc1ccc(NC(=O)c2cccc(OC(=S)N3CCC(C)CC3)c2)cc1 | 26 | -1 | 3
C[C@H]1c2cccc(O)c2C(O)=C2C(=O)[C@]3(O)C(O)=C(C(N)=O)C(=O)[C@@H](N(C)C)C3[C@@H](O)C21 (stereo not given in full) | nt | 7 | nt
CCN1/C(=C/c2ccc3cc(C)ccc3[n+]2CC)Sc2cc(C)c(C)cc21 | 100* | nt | 100*
CCCN1C=CC(=C2C(=O)c3ccccc3C2=O)C=C1 | 0 | 68* | 4
CS(=O)(=O)N1CCN(C(=O)c2ccc(Cl)s2)CC1 | 7 | -11 | 5
Cc1cc2ccccc2cc1C(=O)c1ccccc1 | 78 | nt | 5
COc1ccccc1-c1c(-c2ccc(OCC(=O)NN)cc2O)n[nH]c1C(F)(F)F | -6 | 1 | 7
Cc1cc(-n2c(C)cc(C(=O)COc3ccc([N+](=O)[O-])cc3)c2C)no1 | 6 | -1 | -1
Cn1nnnc1SCC1=C(C(=O)O)N2C(=O)C(NC(=O)Cn3nc(C(F)F)cc3C3CC3)C2SC1 (stereo not given) | 101* | -5 | 100*
Cc1cc(C)c2c(N)c(C(=O)c3ccccc3)oc2n1 | -8 | -9 | 3
O=C(Nc1nnc(C2CC2)o1)c1ccc(S(=O)(=O)N2CCCCC2)cc1 | 4 | 11 | 44
COc1ccc(/C(C)=N/N=C2/NC(=O)CC(C(=O)O)S2)cc1F (stereo not given) | nt | 9 | nt
Cn1c(S(=O)(=O)c2ccc([N+](=O)[O-])cc2)nc(Br)c1Br | 95* | 1 | 98*
COc1cccc(OCCn2c(C)c(/C=N/n3cnnc3)c3ccccc32)c1 | nt | 5 | nt
O=[N+]([O-])c1ccc2[nH]cc(S(=O)(=O)N3CCN(c4cccc(Cl)c4)CC3)c2c1 | 90* | -3 | 100*
COC(=O)C(O)(c1ccc(NC(=S)NC(=O)c2ccccc2)cc1)C(F)(F)F (stereo not given) | 89* | 10 | -1
COC(=O)[C@@H]1Cc2c([nH]c3ccccc23)C(C)(C)N1C(=O)CCl | 10 | 91* | 1
Cc1nc(-c2ccc(S(=O)(=O)Nc3ccc(Br)cc3Cl)s2)cs1 | 83 | 1 | 96*
CC1(C)CC(=O)c2c(O)cc(OCC(=O)N3CCN(c4ccc(F)cc4)CC3)cc2O1 | -1 | 2 | 3
CC(C)=CCCC1=CCC(/C=N/NC(N)=O)C(C)C1 (stereo not given) | nt | 4 | nt
O=C(NNC(=S)NC1CCCCC1)c1sc2ccccc2c1Cl | 44 | -3 | -7
Cc1ccccc1C(=O)/C=C1/SCC(=O)N1C | 11 | 19 | 5
SMILES | Sa ugtP lethal | BJeLR viability | RN4220 kill
O=C1/C(=C\c2cc([N+](=O)[O-])ccc2O)SC(=S)N1Cc1ccc(Cl)cc1 | 65 | 18 | 88*
O=S1(=O)Nc2c(ccc3cccnc23)-c2ccccc21 | 98* | 2 | 98*
COc1cc(C=O)ccc1OCCOCCOc1ccc(Cl)cc1 | 5 | -2 | 1
COc1ccc(Cl)cc1NS(=O)(=O)c1ccc2c(c1)NC(=O)CCS2 | 1 | 3 | 12
CCOC(=O)c1c(CSC(=N)N)n(C)c2cc(Br)c(OC(C)=O)cc12 | 8 | -1 | 3
CCC(=O)NC(=S)Nc1ccc(NC(=O)c2ccco2)cc1 | 25 | -8 | 3
Cc1ccccc1CSCCNC(=S)Nc1ccccc1 | -9 | 4 | 13
CCCSc1ccc([C@H]2N[C@@](Cc3ccccc3)(C(=O)OC)[C@H]3C(=O)N(CC)C(=O)[C@@H]23)cc1 | nt | 1 | nt
O=C(c1ccc(CS(=O)Cc2ccc(Cl)cc2)o1)N1CCN(c2ccccc2)CC1 (stereo not given) | 94* | -14 | -6

Bioassay records deposited in PubChem by several laboratories.
